Shown are actives, neighbours in structure and some others; about 12% of the full set was active somewhere.
AMA1 RON2 block = AMA1-RON2 (P. falciparum) interaction inhibition | AlphaScreen AMA1-biotinylated RON2 peptide binding | Potency, µM (series often up to 58.2 µM), inactives show top-dose activity change, negative = inhibition, actives largely listed as inhibitors | hit rate 0.2% among 360,000;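 note: 0% = vehicle wells and -100% = peptide control; nearly all actives have a fitted effect of over 45% in size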
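AMA1 (3D7) with his tag at 25 nM final met compounds first, then biotinylated RON2 peptide at 25 nM; detection used donor plus acceptor beads, 10 µg/mL apiece, read by AlphaScreen after 30 min at room temperature.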
Pf growth 48h = inhibits P. falciparum growth in the first generation, 48 h. hit rate 5.9% among 310,000. P. falciparum luciferase growth in erythrocytes, 48 h. Potency, µM (titrated, usually from 28.7 µM), without a hit: top-dose activity change, negative = inhibition, most hits filed as inhibitors. AID 504832; note: % is set by controls: 0 for no effect and ±100 for the full control effect
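Compounds are pin-transferred into medium, infected erythrocytes (2% hematocrit, 0.1% parasitemia final) are added, and plates sit one parasite generation at 37 C in 5% CO2. Detection reagent is then added and luminescence measured.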
HCV inhibitor = blocks hepatitis C virus; Potency, µM (titrated, usually from 41.8 µM), for the others: top-dose activity change, negative = inhibition, hits mostly inhibitors; AID 651820; Huh7.5.1 HCVcc-Cre infection, luciferase reporter, 44 h; hit rate 3.4% among 340,000; note: % is set by controls: 0 for no effect and ±100 for the full control effect
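Compounds are dispensed onto cells plated 4 h earlier at 1,000 per well, with HCVcc-Cre virus (about 0.5 moi) added next. Following 44 h of culture, luminescent signal is measured for 15 sec after 15 min with substrate at room temperature.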
NS1 function inh = influenza NS1 inhibition. Potency, µM (doses to about 46.1 µM), inactives show top-dose activity, positive = more growth. hit rate 0.4% among 270,000. AID 2326; calls by dose curve; note: actives are rising curves; nearly all actives have a fitted effect of over 50% in size
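Compounds were scored for reversing the slow growth caused by influenza A NS1 in S. cerevisiae, measured by optical density at 600 nm. Assay medium contained 2% galactose at pH 6.0; NS1-free yeast of the same strain were the positive control.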
SARS PLP yeast = SARS-CoV PLP inhibition in yeast; S. cerevisiae expressing SARS-CoV PLpro, growth rescue; Potency, µM (titrated, usually from 32.9 µM), without a hit: top-dose activity, positive = growth rescue, most hits filed as activators; hit rate 0.19% among 330,000; calls by dose curve; note: 0% is about no effect; nearly all actives have a fitted effect of over 55% in size
Pf growth 96h = P. falciparum growth inhibition at 96 hours. Potency, µM (series often up to 28.7 µM), without a hit: at the highest dose activity change, negative = inhibition, hits mostly inhibitors. hit rate 6.9% among 320,000. P. falciparum luciferase reporter growth, 96 h. AID 504834; note: % is set by controls: 0 for no effect and ±100 for the full control effect
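Two-generation exposure (96 h) targets delayed-death phenotype. Reporter parasites carrying integrated firefly luciferase, in red cells at 2% hematocrit and 0.05% parasitemia final, kept at 37 C, 5% CO2; luminescence loss indicates inhibition.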
Active calls of the source: *; u = inconclusive; x = no result given; [ ] = another dose, or the depositor's remark. Unless noted, calls come from the whole dose curve; as a rule, active = well fitted curve in the direction sought with a large enough effect; inconclusive = small, poorly fitted or top-dose-only effect, or another doubt; inactive = no such curve, though single readings can be large; an effect the other way counts as inactive or inconclusive. Potency is the fitted concentration of half-maximal effect.

SMILES | AMA1 RON2 block | Pf growth 48h | HCV inhibitor | NS1 function inh | SARS PLP yeast | Pf growth 96h
CCCN(c1ccccc1F)S(=O)(=O)c1cc(-c2cc(C)no2)ccc1OC | -11% | u | u | 5% | -1% | 15µM*
CCC(CC)c1nnc(NC(=O)CSCC(=O)Nc2cc(C)on2)s1 | 18% | -1% | 11% | x | 0% | u
O=C(C1=C[C@H](c2ccc(Br)cc2)C[C@H](OCc2ccc(CO)cc2)O1)N1CCN(Cc2ccc3c(c2)OCO3)CC1 | -19% | u | u | -2% | -1% | 7.4µM*
CCN1CCN=C1Nc1ccccc1 | 5% | 3% | 8% | x | -26% | 63%
CCOCCCNC(=S)N1CCN(c2nc(-c3ccccc3)cs2)CC1 | -16% | -25% | 10µM* | 6% | -1% | -24%
CCCCCCn1c(=O)c(C(=O)Nc2ccncc2)c(O)c2ccccc21 | x | 2.9µM* | 11% | -54% | 12% | u
c1csc(C(c2nnnn2C2CCCCC2)N2CCCC3(CCCCC3)C2)c1 (stereo unspecified) | -2% | 2.6µM* | 25% | 9% | 23% | u
CCN(CC)S(=O)(=O)c1cccc(C(=O)NC(C(=O)Nc2nnc(C3CC3)s2)C(C)C)c1 (stereo unspecified) | 51% | u | -20% | -80% | -4% | 8.3µM*
Cc1ccc(Sc2c(C(=O)Nc3ccc(F)cc3F)c(C(F)(F)F)nn2C)cc1 | 25% | u | -2% | 20% | -3% | u
CCOC(=O)N1CCN(C(=O)c2oc3ccc(S(=O)(=O)N4CCCCCC4)cc3c2C)CC1 | -6% | 12µM* | u | -17% | 0% | u
COC(=O)C1=C(Nc2cc(Cl)cc(Cl)c2)CSC1 | -25% | -6% | 18% | 5% | 2% | 24%
Cc1noc(NC(=O)c2cccc(Cl)c2Cl)c1C#N | -3% | 0% | -24% | -7% | -2% | 13%
CC(C)CCN1CCN(Cc2cccc(C(F)(F)F)c2)CC1CCO (stereo unspecified) | -11% | u | -11% | 0% | -2% | 1%
O=[N+]([O-])c1ccc2nc(/C=C/c3ccc(Cl)cc3)[nH]c2c1 | -12% | 8.3µM* | u | -110% | -29% | 8.3µM*
COc1ccc(C(=O)N2N=C(c3cccc(NS(C)(=O)=O)c3)CC2c2cccs2)cc1 (stereo unspecified) | 6% | u | -13% | 1% | -4% | 115%
O=C(O)c1cnn(-c2ccccc2)c1-c1ccncc1 | -5% | 12%[0.00184 µM] | 4% | 0% | 3% | -29%
O=c1cc(CO)oc(CN2CCN(c3cccc(C(F)(F)F)c3)CC2)c1O | 15% | -12% | 7% | 1% | 13% | x
COc1ccc(N(C(=O)c2snc(C(N)=O)c2N)C(C(=O)NC2CCCCC2)c2ccc(C)o2)cc1 (stereo unspecified) | 3% | 8.3µM* | u | 12% | 0% | -21%
Cc1nn(C)c(Oc2ccccc2)c1CCNS(=O)(=O)c1ccc(Cl)cc1 | -10% | u | 10µM* | -12% | -3% | u
CC[C@](N)(C(=O)O)C(C)C | x | x | x | 0% | x | x
CCCCn1cc(S(=O)(=O)c2ccccc2)c(=O)c2cc(C)ccc21 | -2% | u | -24% | -4% | 10% | -9%
Cc1ccccc1CN1CCc2c(OCC(=O)N3CCCc4ccccc43)cccc2C1=O | -6% | u | 13µM* | 5% | 8% | 15µM*
Cc1c(OCC(=O)NCC(O)c2ccccc2)ccc2c3c(c(=O)oc12)CCC3 (stereo unspecified) | -12% | -15% | u | -12% | 5% | 12µM*
CCC(C)NC(=O)CSc1nc2ccsc2c(=O)n1NC(=O)c1ccccc1 (stereo unspecified) | 87% | x | 16% | 1% | 0% | 8.3µM*
Cc1ccc(CNC(=O)CCC(=O)N2CC(C)Oc3ccccc32)cc1 (stereo unspecified) | 4% | 4% | 12% | 11% | -3% | 64%
SMILES | AMA1 RON2 block | Pf growth 48h | HCV inhibitor | NS1 function inh | SARS PLP yeast | Pf growth 96h
CC(C)c1ccc(NC(=O)N2CCc3ccccc3C2)cc1 | 3% | 87% | -25% | x | -1% | 31%
Cn1c(COc2ccccc2)nnc1SCC(=O)c1cccc([N+](=O)[O-])c1 | -1% | u | u | 11% | 0% | u
CCc1cccc(NC(=O)CN(C)C2=NS(=O)(=O)c3ccccc32)c1 | 6% | u | 9% | x | 2% | 12µM*
COc1ccc(C(=O)Nc2cc(C)nn2-c2nc3ccccc3[nH]2)c(OC)c1 | 101% | u | u | -5% | 1% | -131%
Cc1cc(-n2c(C)cc(C(=O)CN3C(=O)NC4(CCCCC4)C3=O)c2C)no1 | -15% | 13µM* | -29% | -17% | -8% | 19%
CCCc1c(Cc2cccc(F)c2)ncn1Cc1cccc(-c2ccccc2)c1 | 15% | x | x | x | x | x
CC(=O)c1cccc(Nc2ccc(C#N)cc2)c1 | 11% | x | x | x | x | x
Cc1cc(C)c(C)c(S(=O)(=O)NCCCn2ccnc2)c1C | -9% | u | 12% | 8% | 1% | 6.6µM*
CCS(=O)(=O)Nc1c(C(=O)OC)[nH]c2ccccc12 | 0% | 12% | 0% | 9% | 5% | x
C[C@@H]1CN([C@@H](C)CO)C(=O)Cc2cc(NC(=O)C3CCCCC3)ccc2O[C@H]1CN(C)S(=O)(=O)c1ccccc1 | -2% | x | -7% | x | 3% | x
Cc1cc(NS(=O)(=O)c2ccc(NS(=O)(=O)c3ccc(CC(C)C)cc3)cc2)nc(C)n1 | 0% | 33%[5.75 µM] | 4µM* | 5% | -1% | 12%
O=P(O)(c1ccccc1)c1ccccc1O | -5% | 2% | 7% | 2% | 4% | 12µM*
COc1ccc(-c2nsc(C(=O)N(c3ccc(F)cc3)C(C(=O)NC3CCCC3)c3ccc(OC)cc3)c2N)cc1 (stereo unspecified) | -14% | 2.6µM* | 5% | 6% | -1% | x
Cc1ccc(-c2nc(C(Cl)Cl)c3ccccc3n2)cc1 | -4% | u | 3.5µM* | 5% | 0% | u
COc1cc([N+](=O)[O-])c2nc(C)ccc2c1[N+](=O)[O-] | -1% | x | 6.3µM* | x | x | x
COc1cc(OC)cc(-c2c(C#Cc3ccsc3)c3cc(-c4ccc(C(N)=O)cc4)ccc3n2C)c1 | -3% | 1.3µM* | u | x | 4% | 1µM*

Screens from PubChem BioAssay.
